Activity change, negative = inhibition data for 28 molecules are collected here from PubChem BioAssay AID892 (National Center for Advancing Translational Sciences (NCATS), 2007).

In all, about 75,000 compounds went through this assay and about 20 (0.03%) were called active. Calls follow the shape of the dose curve; as a rule, active = well fitted inhibition curve with a large enough effect; inconclusive = small, poorly fitted or top-dose-only effect; inactive = no such curve, though single readings can be large or run the other way. Not all results are given here.

In this test the target is Breast cancer type 1 susceptibility protein (Homo sapiens) (UniProt P38398). The experiment in a line: qHTS Assay for Inhibitors of BRCT-Phosphoprotein Interaction (Red Fluorophore). Conditions: BRCT-phosphopeptide binding, red fluorescence polarization; series mostly up to 76.9 µM. As for the experimental part: NIH Molecular Libraries Screening Centers Network [MLSCN]
Chain of Breast cancer type 1 susceptibility protein (Homo sapiens) (P38398 whole entry, looked up): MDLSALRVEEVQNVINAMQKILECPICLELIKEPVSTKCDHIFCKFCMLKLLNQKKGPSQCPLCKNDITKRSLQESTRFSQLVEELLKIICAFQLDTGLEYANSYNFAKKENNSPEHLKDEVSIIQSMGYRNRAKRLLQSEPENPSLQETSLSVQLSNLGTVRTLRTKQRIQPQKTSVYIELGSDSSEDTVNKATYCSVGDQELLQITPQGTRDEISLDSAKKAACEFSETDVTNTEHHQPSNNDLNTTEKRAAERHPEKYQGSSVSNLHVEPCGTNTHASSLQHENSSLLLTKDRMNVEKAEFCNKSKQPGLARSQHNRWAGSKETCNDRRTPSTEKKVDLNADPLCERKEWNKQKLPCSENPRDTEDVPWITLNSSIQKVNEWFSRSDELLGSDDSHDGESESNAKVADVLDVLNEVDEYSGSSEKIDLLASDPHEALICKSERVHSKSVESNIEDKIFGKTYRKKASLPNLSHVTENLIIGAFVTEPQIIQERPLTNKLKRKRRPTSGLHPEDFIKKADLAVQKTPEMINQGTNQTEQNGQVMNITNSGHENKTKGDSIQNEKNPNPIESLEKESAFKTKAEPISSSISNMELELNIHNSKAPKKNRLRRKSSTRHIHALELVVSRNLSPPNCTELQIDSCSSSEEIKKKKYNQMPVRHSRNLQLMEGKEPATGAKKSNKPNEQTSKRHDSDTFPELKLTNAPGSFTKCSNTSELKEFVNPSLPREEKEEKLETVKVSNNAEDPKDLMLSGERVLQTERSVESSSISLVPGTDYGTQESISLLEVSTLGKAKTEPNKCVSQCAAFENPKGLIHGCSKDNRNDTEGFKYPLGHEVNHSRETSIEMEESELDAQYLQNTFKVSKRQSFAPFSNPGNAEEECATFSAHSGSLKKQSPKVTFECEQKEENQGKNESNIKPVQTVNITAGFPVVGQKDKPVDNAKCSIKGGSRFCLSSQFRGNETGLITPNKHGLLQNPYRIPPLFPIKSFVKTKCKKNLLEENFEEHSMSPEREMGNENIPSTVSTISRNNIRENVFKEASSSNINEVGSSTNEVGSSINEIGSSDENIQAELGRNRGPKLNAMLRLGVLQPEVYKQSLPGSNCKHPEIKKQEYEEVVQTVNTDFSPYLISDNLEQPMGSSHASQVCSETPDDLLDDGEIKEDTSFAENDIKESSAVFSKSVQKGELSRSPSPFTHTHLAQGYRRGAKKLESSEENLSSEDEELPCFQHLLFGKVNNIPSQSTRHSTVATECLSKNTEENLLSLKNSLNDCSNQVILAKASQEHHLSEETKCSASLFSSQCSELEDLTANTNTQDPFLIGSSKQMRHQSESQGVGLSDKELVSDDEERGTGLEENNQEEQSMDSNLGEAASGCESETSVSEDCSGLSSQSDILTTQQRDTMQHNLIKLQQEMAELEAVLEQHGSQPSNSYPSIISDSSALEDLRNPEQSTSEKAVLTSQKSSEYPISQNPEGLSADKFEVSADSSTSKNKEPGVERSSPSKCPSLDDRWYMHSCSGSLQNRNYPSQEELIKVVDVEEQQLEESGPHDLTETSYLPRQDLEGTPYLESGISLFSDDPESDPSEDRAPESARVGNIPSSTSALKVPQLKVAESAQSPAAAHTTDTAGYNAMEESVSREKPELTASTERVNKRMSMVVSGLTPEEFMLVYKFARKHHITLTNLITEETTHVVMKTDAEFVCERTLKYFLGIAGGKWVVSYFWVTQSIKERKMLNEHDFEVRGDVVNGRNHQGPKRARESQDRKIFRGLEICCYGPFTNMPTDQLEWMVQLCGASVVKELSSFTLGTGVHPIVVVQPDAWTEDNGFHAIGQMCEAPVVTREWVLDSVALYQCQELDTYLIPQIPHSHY
NIH Chemical Genomics Center [NCGC]
PI Name: Natarajan, Amarnath; University of Texas
A complex of BRCT (C-terminal portion of BRCA1, MW ~35 kDa, His-tagged) and fluorescently labeled pBACH1 phosphorylated 10 aa peptide fragment of BACH1, a helicase implicated in DNA repair, is incubated with library members. Inhibitors of BRCT-pBACH1 binding are detected by a decrease in the fluorescence polarization (FP) of the fluorophore. In order to minimize the effect of fluorescence artifacts and to increase the overall robustness of the screen, the compound library members were incubated in separate reactions with rhodamine-labeled probe-protein complexes. Protein and labeled probes were supplied by Dr. Amarnath Natarajan, Department of Pharmacology and Toxicology, University of Texas Medical Branch Galveston, TX.
Assay Buffer: 16mM Na2HPO4, 4 mM NaH2PO4, 150 mM NaCl, 1 mM EDTA, 1 mM DTT, 0.02% NaN3, and 0.01% Tween 20 at pH 7.3.
Assay Controls: 100 nM TAMRA labeled decapeptide dispensed into columns 3 and 4 to generate negative control (full inhibition of
binding, -100 % activity). 100 nM labeled decapeptide/100 nM protein in columns 1, 2, 5 - 48. Titration of unlabeled decapeptide control (from 10 mM, then 1:2 dilution in duplicate) pin-transferred to column 2, rows 1 to 16. Column 1 is neutral.
Three uL of reagents were dispensed to 1536-well Greiner black solid-bottom plates. Compounds and controls (23 nL) were transferred via Kalypsys PinTool. The plates were incubated for 12 min at room temperature, and then read on ViewLux (Perkin-Elmer) High-throughput CCD imager using BODIPY for the rhodamine-labeled decapeptide probe polarization filter sets. During dispense, reagent bottles were kept submerged into 4 deg C water bath and all liquid lines were covered with aluminum foil to minimize probe and protein degradation. All screening operations were performed on a Kalypsys robotic system (Kalypsys, Inc., San Diego, CA) containing one RX-130 and two RX-90 anthropomorphic robotic arms. The timing and order of assay plates passing through the screening system were adjusted such that each compound library plate was assayed against the fluorescein- and rhodamine-labeled assay systems at immediately adjacent time points.
For orientation: Quantitative high-throughput screening tests each substance at several concentrations.
On to `CCOC(=O)Nc1ccc2c(c1)N(C(=O)CN1CCN3CCCC3C1)c1ccccc1CC2` (stereo not drawn), for which the activity change, negative = inhibition result was “inactive”. Turning to `COc1ccc(C)cc1-n1nnnc1SCC(=O)c1cc(C)n(Cc2ccco2)c1C`, the activity change, negative = inhibition result was “inactive”. On to `O=C(CN1CCN(c2ccccc2F)CC1)c1ccc2c(c1)OCO2`, for which the activity change, negative = inhibition result is “inactive”. Turning to `COc1ccc(OC)c(NC(=O)CN2CCN(C(=O)c3ccco3)CC2)c1`, the activity change, negative = inhibition entry is “inactive”. The value for `COCCn1nnnc1C(c1ccccc1Cl)N1CCN(c2ccccc2OC)CC1` (stereo not drawn) was “inactive”.

`COC(=O)[C@@H]1C[C@@]2(O)[C@H](O)[C@H](O)[C@H](O)C[C@H]2N1CC1CCCCC1`: the activity change, negative = inhibition entry was “inactive”.

Consider `CC(C)Oc1ccc(C2NC(=O)NC2=O)cc1` (stereo not drawn), for which the activity change, negative = inhibition result is “inactive”. The entry for `O=C(CN(Cc1ccccc1)C(=O)c1ccc2c(c1)OCCO2)NCc1ccc2c(c1)OCO2` is “inactive”; for `CC(=O)N1CCC2(CCCN(Cc3ccccc3)C2)CC1` it is “inactive”; for `COc1ccccc1NC(=O)CSc1nnc(Cc2cccn2C)n1-c1ccc(F)cc1` it is “inactive”. As for `O=C(CSc1ncccn1)NC(=O)NCc1ccccc1`, the activity change, negative = inhibition entry is “inactive”. The value for `Cc1ccsc1C(=O)OCC(=O)c1cc(C)n(CC2CCCO2)c1C` (stereo not drawn) was “inactive”.

Turning to `COc1ccc(NC(=O)CCNC(=O)Cn2ccc3ccccc3c2=O)c(OC)c1`, the activity change, negative = inhibition entry is “inactive”. The entry for `Cc1ccccc1CSc1nnc(-c2cccnc2)n1N` is “inactive”; for `COc1cc(C(=O)N(Cc2ccc(N(C)C)cc2)C2CCS(=O)(=O)C2)cc(OC)c1OC` (stereo not drawn) it is “inactive”; for `CCCCCCN(C(=O)CCCCCN1C(=O)NC(c2ccc(C(F)(F)F)cc2)C(C(=O)OCc2ccccc2)=C1C)C(C(=O)NCCCC)c1ccc(OCC(=O)OC)c(C(=O)OC)c1` (stereo not drawn) it is “inactive”. As for `CC1CCc2sc3nc(N4CCN(CCO)CC4)n4ncnc4c3c2C1` (stereo not drawn), the activity change, negative = inhibition entry is “inactive”. Turning to `Cc1ccc(NC(=O)N2CCC(C(=O)NCc3ccc(F)cc3)CC2)cc1`, the activity change, negative = inhibition result is “inactive”.

On to `CC(CCC(=O)O)C1CCC2C3C(O)C[C@@H]4CC(O)CC[C@@]4(C)C3CC[C@@]12C` (stereo partly drawn), for which the activity change, negative = inhibition entry is “inactive”.

On to `Cn1c(=O)c2[nH]c(NCC3CCCO3)nc2n(-c2ccccc2)c1=O` (stereo not drawn), for which the activity change, negative = inhibition entry is “inactive”. The entry for `FC(F)(F)c1cccc(Nc2ncnc3ccccc23)c1` is “inactive”; for `CCOC(=O)C1CCN(C(=O)Nc2ccc(Cl)cc2)CC1` it is “inactive”; for `CCS(=O)(=O)N1CCC(C(=O)N2CCN(c3ccccc3)CC2)CC1` it is “inactive”. Turning to `CCN(CC)CCNC(=O)C1c2ccccc2C(=O)N(C)C1c1cn(C)c2ccccc12` (stereo not drawn), the activity change, negative = inhibition entry is “inactive”. For the molecule `CCCCC(=O)Nc1cc(C)c2c(=O)oc3ccccc3c2n1`, the activity change, negative = inhibition entry is “inactive”. With `COc1ccc(CCNC(=O)CSc2nnc(-c3cccc(F)c3)o2)cc1OC`, the activity change, negative = inhibition result is “inactive”. Take `COC(=O)C1=C(C)OC(N)=C(C#N)C1c1cc(OC)ccc1OC` (stereo not drawn): the activity change, negative = inhibition entry was “inactive”. The value for `C[C@H](CCC(=O)NCC(=O)O)[C@H]1CC[C@H]2[C@H]3[C@@H](C[C@@H](O)[C@]12C)[C@]1(C)CC[C@H](O)C[C@@H]1C[C@@H]3O` was “inactive”.
